# Bioassay records (PubChem BioAssay)
# Sampled rows, rich in hits. Any-hit rate of the full collection: about 7.3%.
# Rab9 promoter act – Rab9 promoter activation | Huh7 Rab9 promoter-luciferase reporter, luminescence, 24 h | Potency, µM (top dose mostly 9.22 µM), actives largely listed as activators | actives 2.8% (n = 320,000) | AID 485297; also: nearly all actives have a fitted effect of over 60% in size
#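 Quantitative HTS format; Huh7 Rab9-luciferase reporter cells (1500/well) receive compound 2 h post-plating, incubate 24 h at 37 °C, then get luciferase reagent for 10 min before luminescence reading.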
# ELG1 genotox – inducers of genotoxicity in HEK293T ELG1-luciferase cells; Potency, µM (series often up to 46 µM), hits mostly activators; HEK293T ELG1-luciferase reporter, luminescence, 16 h; actives 1.3% (n = 330,000); also: nearly all actives have a fitted effect of over 60% in size
#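 Luminescence read-out: rising ELG1-luciferase signal, reflecting elevated ELG1 protein under genetic stress, flags genotoxic compounds. Cells were treated for 16 hr at 37 °C before ONE-Glo detection.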
# FLuc modulator – firefly luciferase modulation, counter-screen for miR-21 project | P08659 | purified FLuc, Km substrates, luminescence inhibition | Potency, µM (top dose mostly 57.5 µM), hits mostly inhibitors | actives 6.9% (n = 360,000) | AID 588342; also: nearly all actives have a fitted effect of over 55% in size
# Target sequence (P08659 whole entry, looked up): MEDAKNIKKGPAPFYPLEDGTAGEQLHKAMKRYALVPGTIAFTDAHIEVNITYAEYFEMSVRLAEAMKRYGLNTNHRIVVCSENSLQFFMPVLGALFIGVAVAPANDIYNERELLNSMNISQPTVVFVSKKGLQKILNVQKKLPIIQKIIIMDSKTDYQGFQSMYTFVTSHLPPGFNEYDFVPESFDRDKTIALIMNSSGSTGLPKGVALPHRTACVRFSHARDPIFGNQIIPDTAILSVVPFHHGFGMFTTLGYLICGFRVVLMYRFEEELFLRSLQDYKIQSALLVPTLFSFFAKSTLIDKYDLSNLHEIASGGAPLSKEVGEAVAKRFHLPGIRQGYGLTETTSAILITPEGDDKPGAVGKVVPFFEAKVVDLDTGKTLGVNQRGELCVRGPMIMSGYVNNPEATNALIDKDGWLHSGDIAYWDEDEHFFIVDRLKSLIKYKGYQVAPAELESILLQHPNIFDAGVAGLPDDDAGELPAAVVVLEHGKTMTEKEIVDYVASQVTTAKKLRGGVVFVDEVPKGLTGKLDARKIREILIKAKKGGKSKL
#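 Purified P. pyralis luciferase (10nM final) with 10uM D-luciferin and 10uM ATP (Km levels) in 50mM Tris acetate pH 7.5, 10mM Mg acetate, 0.01% Tween-20, 0.05% BSA; qHTS 6-point titration, ~60 µM downward; luminescence read.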
# NPC1 promoter act – activators of NPC1 promoter; Huh7 NPC1 promoter luciferase reporter, 24 h; Potency, µM (doses to about 9.22 µM), most hits filed as activators; actives 2.4% (n = 320,000); AID 485313; also: nearly all actives have a fitted effect of over 60% in size
#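 In 1536-well qHTS, Huh7 cells harboring an NPC1 promoter–luciferase construct received compound for 24 h; activation was quantified by luminescence following luciferase reagent addition.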
# KinaseGlo FLuc – counter-screen: inhibitors of Kinase-Glo firefly luciferase; Potency, µM (doses to about 38.3 µM), actives largely listed as inhibitors; Q27757; Kinase-Glo luciferase, ATP luminescence, 8 min; actives 0.28% (n = 200,000); also: nearly all actives have a fitted effect of over 60% in size
#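 Compounds were added to a substrate mix at pH 7.2 (50 mM imidazole, 10 uM ATP, within the enzyme's linear range), followed by Kinase-Glo detection reagent; luminescence was measured after 8 minutes at ambient temperature.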
# SMN2 splice enh – SMN2 splice variant enhancement. HEK293 SMN2-luciferase splicing reporter, luminescence, 30-36 h. Potency, µM (highest dose often 46.1 µM), usual class: activators. actives 2.8% (n = 210,000); also: nearly all actives have a fitted effect of over 55% in size
#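 HEK293 cells carry an SMN2 […]–luciferase reporter in which exon 7 inclusion puts luciferase in frame. Cells were plated 10-12 h before compound addition, then incubated 30-36 h at 37C. ONE-Glo luminescence was read; sodium butyrate at 4.5 mM final served as control.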
# A number is an active result; i = inactive; ? = inconclusive; nt = not tested or not shown; [ ] = another dose, or the depositor's remark. Calls follow the shape of the dose curve; as a rule, active = well fitted curve in the direction sought with a large enough effect; inconclusive = small, poorly fitted or top-dose-only effect, or another doubt; inactive = no such curve, though single readings can be large; an effect the other way counts as inactive or inconclusive.
SMILES,Rab9 promoter act,ELG1 genotox,FLuc modulator,NPC1 promoter act,KinaseGlo FLuc,SMN2 splice enh
O=C(c1cnccn1)N1CCC2(CC1)CN(Cc1ccccc1)C2,nt,nt,nt,nt,i,i
COc1ccc(-n2nc(C(=O)N3CCN(c4ccc(F)cc4)CC3)c3ccccc3c2=O)c(OC)c1,i,i,i,i,i,i
O=C(NCc1cccc(Cl)c1)c1ccc2c(c1)nc1n2CCOC1,nt,nt,i,nt,nt,nt
O=C(NNc1nc2c(F)cccc2s1)c1cc(=O)c2ccccc2o1,?,?,5.4µM,?,nt,nt
COCc1cc(C)nc2sc(C(=O)Nc3ccc(OC)cc3)c(N)c12,?,?,?,i,nt,nt
CCOC(=O)c1sc(NC(=O)Nc2ccc(F)cc2)nc1C,1.3µM,?,1.5µM,1.6µM,i,1.3µM
O=c1c2ccccc2oc2ccc(NCCCN3CCOCC3)cc12,2.8µM,?,8.5µM,2.8µM,nt,nt
CC(C)CCN(C(=O)c1csnn1)C(C(=O)NC1CCCC1)c1ccc(F)cc1 (configuration not stated),i,i,19µM,i,nt,nt
COc1ccc(C(=O)N2CC(=O)Nc3ccc(C)cc3C2c2ccc(F)cc2)c(OC)c1 (configuration not stated),nt,nt,i,nt,nt,i
COc1cccc2sc(NC(=O)c3ccc(Br)s3)nc12,?,?,2.39µM,?,i,i
CCc1ccc(-c2cc(-c3n[nH]c(=S)n3CC)c3ccccc3n2)cc1,i,i,1.2µM,i,i,?
Cc1cc(C)c2c(C)c(C(=O)N3CCC(c4nc5ccccc5s4)CC3)oc2c1,nt,nt,i,nt,nt,nt
COc1ccc(-c2ccc(OC)cc2)cc1,i,i,?,i,nt,nt
Fc1ccc(CSc2nncn3c2cc2occc23)c(Cl)c1,nt,nt,i,nt,nt,nt
O=C(Oc1ccc(-c2cnc3ccccc3n2)cc1)c1ccc(Cl)c([N+](=O)[O-])c1,i,8.2µM,?,i,i,?
O=C(CCCN1C(=O)/C(=C/c2cccs2)SC1=S)Nc1cc([N+](=O)[O-])ccc1O,i,i,i,i,nt,nt
OC(Cc1ccccc1)(Cc1ccccc1)c1ccccc1,nt,nt,nt,nt,i[7.66 µM],i[9.22 µM]
CC(=O)c1ccc(NC(=O)CSc2nnc(NC(=O)C3CC3)s2)cc1,i,i,?,i,nt,nt
Cc1ccc(-n2ncc(C(=O)NCCN3CCN(C)CC3)c2C2CCN(C(=O)OC(C)(C)C)CC2)c(C)c1,nt,nt,i,nt,nt,nt
Cc1cc(C(=O)CN2C(=O)C(=O)N(Cc3ccco3)C2=O)c(C)n1CCc1ccccc1,?,i,i,i,nt,nt
COc1ccc(OC(C)C(=O)NCc2nc(-c3cccc(C)c3)no2)cc1 (configuration not stated),nt,nt,i,nt,nt,i
O=C(/C=C/Nc1ccc(S(=O)(=O)Nc2ncccn2)cc1)c1cccs1,i,i,i,i,nt,nt
COc1ccc(C(=O)Nc2ccccc2C(=O)N2CCOCC2)cc1OC,i,i,i,i,nt,nt
O=C(Nc1ccc(C(=O)N2CCCCC2)cc1)Nc1cccc(Cl)c1,3.16µM,i,10.7µM,3.98µM,nt,nt
COc1ccc(NC(=O)c2ccc(Cl)c(NC(=O)c3ccncc3)c2)cc1,i,i,?,i,i,nt
SMILES,Rab9 promoter act,ELG1 genotox,FLuc modulator,NPC1 promoter act,KinaseGlo FLuc,SMN2 splice enh
COc1ccc(C)cc1NC(=O)COC(=O)c1ccc2c(c1)OCO2,i,i,nt,i,nt,nt
Nc1nc(CSC(=S)N2CCCCC2)nc(Nc2ccccc2)n1,?,?,27µM,i,i,?
Cc1ccc(SCc2nc(-c3ccc(C(=O)NCC(C)c4ccccc4)cc3)oc2C)cc1 (configuration not stated),nt,nt,i,nt,nt,nt
CCOc1ccccc1NC(=O)CSc1nc2c(c(=O)[nH]1)CCC2,nt,nt,i,nt,nt,nt
CCN(CC)c1ccc(/C=N/NC(=O)c2cc3ccccc3[nH]2)cc1,i,i,12µM,i,nt,nt
C/C(=N\NC(=O)c1sccc1C)c1cccnc1,?,?,13.5µM,?,nt,nt
CCC1CSC(Nc2ccc(C(=O)/C=C/c3ccc(OC)c(OC)c3)cc2)=N1 (configuration not stated),i,i,24µM,i,i,i
O=C(Nc1cccc(C(F)(F)F)c1)N1CC2CCCN2c2ccccc21 (configuration not stated),nt,nt,i,nt,nt,nt
Brc1ccc(-c2nc3ccccn3c2Nc2ccc3c(c2)OCCO3)o1,nt,nt,13.5µM,nt,nt,?
CC(C)c1nnc(NC(=O)CSc2nnc(NC(=O)c3c(F)cccc3F)s2)s1,i,i,8.5µM,i,i,i
Cc1ccc(O)c(NC(=O)c2cc(-c3ccccc3)on2)c1,i,16µM,?,?,nt,nt
O=C(NNC(=S)Nc1ccccc1)c1cc(-c2cccnc2)nc2ccccc12,i,i,13µM,i,i,i
CCc1ccccc1NC(=O)C(=O)NCCc1sc(-c2cccc(C)c2)nc1C,nt,nt,i,nt,nt,nt
COc1cc(/C=N/NC(=O)c2cccc([N+](=O)[O-])c2)cc(OC)c1O,i,i,i,i,i,i
CN(C)c1ccc(C(=O)OCC(=O)N2CCOCC2)cc1,i,i,i,i,i,i
